# Source: PubChem BioAssay (National Center for Advancing Translational Sciences (NCATS))
# IL-1B inflam inh = inflammasome signaling inhibition, IL-1 beta readout. 4.7% of 360,000 active. AID 743279. THP-1 LPS/ATP IL-1B secretion, AlphaLISA, 16 h; stronger effect = lower value. activity change, % at 57.5 µM; in the data active = activity change below about -50%; inconclusive = mostly about -30% to -49%
#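 THP-1 cells pretreated 1 hr with compounds (up to 57.5 uM final), then stimulated with LPS (250 ng/mL final) plus ATP (1.25 mM final); secreted IL-1B measured by AlphaLISA after 16 hr, decreased signal indicating inhibition.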
# DT40 TDP1 no CPT = qHTS for Inhibitors of human tyrosyl-DNA phosphodiesterase 1 (TDP1): qHTS in cells in absence of CPT; DT40 Tdp1-/- hTDP1 cells, no CPT, ATP luminescence, 48 h; Potency, µM (series often up to 46.2 µM), without a hit: top-dose activity change, negative = growth inhibition, usual class: inhibitors; 15% of 420,000 active; AID 686978, 2013; also: potency is read from the fitted curve at half-maximal effect; nearly all actives have a fitted effect of over 55% in size
#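 Luminescent ATP content (CellTiter-Glo) served as the growth readout. Knockout chicken DT40 cells expressing human TDP1 were exposed to compounds without camptothecin for a minimum 48 hr at 37 °C.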
# Gal4-VP16 FLuc = counter-screen for ROR gamma inhibitors: Gal4-VP16 reporter; Drosophila S2 Gal4-VP16 UAS-luciferase, luminescence, 20 h; Potency, µM (titrated, usually from 53.6 µM), for inactives: at the top dose activity, negative = inhibition, hits mostly inhibitors; 3.5% of 310,000 active;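 also: Gal4-VP16 expression switched on by copper sulfate through the metallothionein promoter; potency is read from the fitted curve at half-maximal effect; nearly all actives have a fitted effect of over 50% in size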
# LDHA block = LDHA (human) enzyme inhibition. P00338. activity change, % (values are at about 110 or 230 µM). purified LDHA, NADH/diaphorase-resazurin fluorescence; stronger effect = lower value. 0.15% of 480,000 active. AID 1347041; in the data active = activity change below about -30%; inconclusive = mostly about -25% to -30%;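 also: plate controls were DMSO wells for no effect and wells without enzyme for full effect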
#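 LDH5 2 nM; NADH 0.06 mM, pyruvate 0.2 mM; 200 mM Tris pH 7.4, EDTA, Tween-20; 5 min RT. Detection: diaphorase 0.133 mg/mL + resazurin 37 µM, fluorescence ex540/em590 at 0 and 20 min; normalized to enzyme-free and DMSO wells.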
# DT40 TDP1 CPT = growth inhibition of DT40 Tdp1-/-;hTDP1 cells with camptothecin (screen for TDP1 inhibitors); Potency, µM (highest dose often 46.2 µM), for inactives: at the top dose activity change, negative = growth inhibition, most hits filed as inhibitors; chicken DT40 Tdp1-/-;hTDP1 cells + 20 nM CPT, ATP luminescence, 48 h; 12% of 420,000 active; also: potency is read from the fitted curve at half-maximal effect; nearly all actives have a fitted effect of over 55% in size
#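 Cell growth measured by CellTiter-Glo luminescence after a minimum 48 h, 37 C compound exposure with 20 nM CPT in Tdp1-knockout DT40 cells stably expressing hTDP1, seeded 400/well; qHTS titration format.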
# RORgamma inh = blocks mouse ROR gamma transcriptional activity; P51450; Drosophila S2 Gal4-RORgamma UAS-luciferase reporter, 20 h; Potency, µM (doses to about 53.6 µM), for the others: top-dose activity change, negative = inhibition, most hits filed as inhibitors; 5.4% of 310,000 active; AID 2551; also: potency is read from the fitted curve at half-maximal effect; nearly all actives have a fitted effect of over 60% in size
# Target sequence (P51450 whole entry, looked up, the tested form may be a part): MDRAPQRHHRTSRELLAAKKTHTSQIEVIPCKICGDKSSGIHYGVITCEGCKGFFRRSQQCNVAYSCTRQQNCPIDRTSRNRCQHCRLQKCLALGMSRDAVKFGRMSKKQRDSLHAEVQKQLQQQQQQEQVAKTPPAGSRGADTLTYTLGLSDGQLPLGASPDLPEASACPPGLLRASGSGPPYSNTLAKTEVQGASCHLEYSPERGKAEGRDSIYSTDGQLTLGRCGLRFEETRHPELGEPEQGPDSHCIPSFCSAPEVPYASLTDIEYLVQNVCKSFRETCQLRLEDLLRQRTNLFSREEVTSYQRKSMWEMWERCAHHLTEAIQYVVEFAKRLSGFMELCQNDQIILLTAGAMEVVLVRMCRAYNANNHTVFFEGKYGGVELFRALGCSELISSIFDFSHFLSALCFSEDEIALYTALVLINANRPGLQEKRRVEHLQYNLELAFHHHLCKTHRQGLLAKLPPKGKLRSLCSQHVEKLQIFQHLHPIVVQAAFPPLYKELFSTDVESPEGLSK
#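 Schneider cells (Drosophila), stable Gal4 DBD–ROR gamma + UAS-luc; 1 hr cmpd preincubation; Cu2+ induction 700 uM final; 20 hr ambient; luminescence.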
# * marks the source's active call; other numbers are inactive results; ? = inconclusive; . = no result shown. A selection: hits, their analogues and other compounds. The true share with any hit is near 18%. Unless noted, calls follow the shape of the dose curve; as a rule, active = well fitted curve in the direction sought with a large enough effect; inconclusive = small, poorly fitted or top-dose-only effect, or another doubt; inactive = no such curve, though single readings can be large; an effect the other way counts as inactive or inconclusive. Unless noted, % is scaled to controls: 0 for no effect and ±100 for the full control effect.
SMILES,IL-1B inflam inh,DT40 TDP1 no CPT,Gal4-VP16 FLuc,LDHA block,DT40 TDP1 CPT,RORgamma inh
CCc1nc2ccccc2c(C(=O)OCC(=O)N(C(C)C)C(C)C)c1C,.,.,.,-2,.,.
COc1cccc(NC(=S)NN2C(C)CCCC2C)c1 (stereo unspecified),10,4%,5.6µM*,-2,-6%,2.2µM*
Cc1c(C(=O)NCc2cccc([N+](=O)[O-])c2)sc(=O)n1Cc1ccc(C(C)C)cc1,?,?,.,-7,?,.
COc1ccc(-c2cc(C(=O)OCC#N)c3ccccc3n2)cc1OC,.,.,.,0,.,.
COc1ccc2cc(-c3nc(-c4ccccc4Cl)no3)c(=O)oc2c1,.,.,.,-16,.,.
Cn1cc(C2c3ccccc3C(=O)N2CC(=O)NCC(N)=O)c2ccccc21 (stereo unspecified),.,.,.,3,.,.
Cc1cccc(C(=O)NC(=S)Nc2ccc(S(=O)(=O)N3CCCCC3)cc2)c1,-1,15µM*,10µM*,-4,18µM*,14µM*
O=[N+]([O-])c1ccc(O)c2cccnc12,8,-11%,-22%,-12,-4%,?
O=C1CC(N2CCN(S(=O)(=O)c3ccccc3F)CC2)C(=O)N1c1ccccc1F (stereo unspecified),29,23%,.,-35*,-1%,.
COc1ccc(Cc2nnc(SCC(=O)Nc3ccc(Br)c(C)c3)n2C)cc1,.,.,.,-23,.,.
CC(=O)Nc1cc(-c2cccc(C(=O)N(C)C)c2)cn2c(-c3cccc(C(=O)N(C)C)c3)cnc12,-4,?,.,-4,?,.
O=C(COc1ccccc1)Nc1nnc(-c2ccccc2)o1,10,-4%,10µM*,-12,3%,10µM*
Cc1ccc(NC(=O)Cc2c[nH]c3ccccc23)cc1C,.,.,.,18,.,.
Cc1ccc(-c2nc(CS(=O)CC(=O)N3CCN(c4ccccc4)CC3)c(C)o2)cc1 (stereo unspecified),-25,15µM*,-2%,-2,23µM*,14%
CC(Oc1nc2c(c(=O)n(C)c(=O)n2C)n1C)C1CCCCC1 (stereo unspecified),0,16µM*,.,-4,23µM*,.
CCC1=NN(C(=O)C(=O)Nc2ccccc2OC)C(O)(C(F)(F)F)C1 (stereo unspecified),45,?,?,1,-7%,13µM*
CCc1ccc(-c2nc3cc(NC(=O)c4cccnc4)ccc3o2)cc1,.,.,.,6,.,.
CCc1ccc(NC(=O)Cc2nc(-c3c[nH]c(C(=O)N4CCCC4)c3)cs2)cc1,.,.,.,0,.,.
O=C(CSc1nnc(COc2ccc(Cl)cc2)o1)N1CCCC1,0,?,22%,-4,-29%,-28%
COc1ccccc1N1CCN(c2nc3ccccc3n3cnnc23)CC1,.,21µM*,.,-12,?,.
O=C(CCn1c(=O)c2cccn2c2cccnc21)N1CCN(c2cccc(Cl)c2)CC1,23,15µM*,?,-2,18µM*,-27%
CSc1ccc(C2NC(=O)c3c(sc4c3CCN(C)C4)N2)cc1 (stereo unspecified),5,?,2%,2,?,9%
O=c1[nH]c(=O)n(Cc2ccccc2)c2c1C(C(F)(F)F)(C(F)(F)F)N=C(c1cccs1)N2,.,.,.,-6,.,.
CCn1c(C(C)NC(=O)c2cccs2)n[nH]c1=S (stereo unspecified),7,?,-1%,1,?,-38%
CC(C)(C)NC(=O)c1cccc(NC(=O)c2ccc3c(c2)C(=O)N(C(C)(C)C)C3=O)c1,-96*,10µM*,-23%,-9,?,?
COc1ccccc1NC(=S)N(CCCN(C)C)Cc1cc2cc3c(cc2[nH]c1=O)OCO3,-23,-16%,-7%,2,-1%,9%
Cc1c(Cl)cccc1NC(=O)CSc1nc(=O)n(Cc2ccco2)c2c1CCC2,.,?,.,-2,21µM*,.
O=C(c1cccs1)N1C[C@@H](n2cc(C3CC3)nn2)[C@H](O)C[C@@H]1c1ccc(Cl)cc1,-2,?,.,-36*,-9%,.
NC(=O)CSc1nnc(-c2cccc(S(=O)(=O)N3CCOCC3)c2)n1C1CCCCCC1,0,7.3µM*,-6%,-3,5.8µM*,-14%
